Screening data deposited in PubChem by several laboratories.
NR5A2 inv ag = LRH-1 (NR5A2) inverse agonists, primary screen, cell-based, luminescence, HEK293T, StAR-luciferase reporter; inhibition, % at 3.6 µM; LRH-1 transfected, 24 h; actives 0.13% (n = 360,000);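 active = inhibition above the mean inhibition of all tested compounds plus 3 SD, cut at about 73% in these data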
SRC3 inh = SRC3 coactivator transcriptional activity inhibitors, primary screen, cell-based, luminescence; HEK293 GAL4-SRC3 luciferase reporter; actives 0.17% (n = 360,000); Nuclear receptor coactivator 3 (Homo sapiens), Q9Y6Q9; inhibition, % at 3.6 µM;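 active = inhibition above a per-campaign cutoff, the mean of all compounds plus 3 SD, cut at about 60% in these data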;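 note: higher means less SRC3-driven luciferase light from the GAL4 reporter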
SRC1 inh = SRC1 coactivator transcriptional activity inhibitors, primary screen, cell-based, luminescence. inhibition, % at 3.6 µM. Nuclear receptor coactivator 1 (Homo sapiens), Q15788. HEK293 GAL4-SRC1 luciferase reporter. actives 0.12% (n = 360,000);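 active = inhibition above the campaign mean plus 3 SD, with each screening campaign given its own cutoff, cut at about 60% in these data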
EBV LMP1 NFkB = EBV LMP1-driven NF-kappaB luciferase reporter inhibitors, primary screen, cell-based, luminescence, single point. actives 0.69% (n = 350,000). LMP1-induced NF-kappaB luciferase reporter cells. inhibition, % at 12.5 µM; in the data active = inhibition above about 41%
NCOA2 inhibitor = inhibition of GAL4-SRC2 driven luciferase reporter, primary screen, SRC2 inhibitor project, cell-based, luminescence; inhibition, % at 9 µM; HEK293 GAL4-SRC2 luciferase reporter; actives 0.17% (n = 370,000); AID 651957, 2012;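 active = inhibition above the mean inhibition of all tested compounds plus 3 SD, set per campaign, cut at about 52% in these data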
A number is an active result; - = inactive; ? = inconclusive; . = no result given. Hits are enriched below; roughly 0.78% of the tested compounds scored in any of these assays.

SMILES	NR5A2 inv ag	SRC3 inh	SRC1 inh	EBV LMP1 NFkB	NCOA2 inhibitor
Cc1cc(C(=O)CSc2nc(N)cc(=O)[nH]2)c(C)n1CC1CCCO1 (configuration not stated)	-	-	-	-	-
CC(=O)CSc1ccc(-c2nc3cc(C)c(C)cc3[nH]2)cn1	-	-	-	71.7	63.4
COC1=C(C)C(=O)C2=C(C1=O)C1C3CC4=C(C(=O)C(OC)=C(C)C4=O)C(CNC(=O)C(C)=O)N3C(C#N)C(C2)N1C (configuration not stated)	96.0	84.9	83.9	76.6	62.7
COc1ccccc1C1c2ccc3ccccc3c2Oc2ncn(CCCO)c(=N)c21 (configuration not stated)	-	-	-	-	.
CCNC(=S)N1CCN(CCNC2=CC(=O)CC(C)(C)C2)CC1	-	-	-	-	-
Cc1cc(C(=O)CSc2nc3ccccc3[nH]2)c(C)n1CC1CCCO1 (configuration not stated)	-	72.8	-	-	63.1
COc1ccccc1OCCC(=O)OCC(=O)NCc1ccc(F)cc1	-	-	-	69	-
Cc1ccc(NC(=O)Cn2cccc2C2=NC(c3ccccc3)CO2)cc1C (configuration not stated)	-	-	-	-	100
CC(CCN1CCC(C(O)(c2ccccc2)c2ccccc2)CC1)Oc1ccc(C#N)cc1F (configuration not stated)	.	.	.	.	-
O=C(COC(=O)CCc1c[nH]c2ccccc12)NCc1ccc(Cl)cc1	-	-	-	46	-
Cc1cc(NC(=O)c2ccc3c(c2)OCCO3)no1	-	-	-	60	.
CC(=O)N(C1=C(N2CCOCC2)C(=O)c2ccccc2C1=O)c1ccc(C(=O)O)cc1	-	-	-	-	-
CCCCOc1ccc(C(=O)NC2CCCCN(Cc3cccc(Cl)c3)C2=O)cc1 (configuration not stated)	.	.	.	.	-
O=C(CSc1nnc(COc2ccccc2)n1-c1ccc(Cl)cc1)Nc1ccccc1-c1ccccc1	.	.	.	.	-
Nc1ccc(-c2nc3ccc(C(=O)O)cc3s2)cc1	-	-	-	78.1	-
Cc1cc(C(=O)Nc2ccc(CC(=O)O)cc2)c(C)o1	-	-	-	-	55
O=C(Nc1cnn(Cc2ccc(Cl)cc2)c1)c1ccc([N+](=O)[O-])cc1	-	-	-	-	-
COc1ccc(Cn2c(-c3ccc(C)cc3)c[n+]3ccccc23)cc1	73.1	-	61.2	-	-
Cc1cc(C(=O)COC(=O)c2ccc[nH]c2=O)c(C)n1-c1ccccc1	-	-	-	47	-
Cc1ccc(Cn2cc(CN3[C@H](c4ccccc4)COc4cc(Br)ccc4S3(=O)=O)nn2)cc1	.	.	.	.	-
O=C(CCc1ccccc1)N[C@H]1[C@H](OC(=O)c2cccnc2)CCC[C@@]12C(=O)N(Cc1ccccc1)c1ccccc12	.	.	.	.	-
COCCNC(=S)N(C)[C@H]1C[C@H]2c3[nH]c4c(-c5cccc(C)c5)cccc4c3CCN2C[C@H]1[C@H](C)O	.	.	.	.	-
COc1ccc(OC)c(CNc2ncc(-c3cccc([N+](=O)[O-])c3)n2C)c1	-	-	-	-	-
CCOC(=O)CNC(=O)N(C)[C@H]1C[C@H]2c3[nH]c4c(-c5cccc(C)c5)cccc4c3CCN2C(=O)[C@H]1[C@H](C)O	.	.	.	.	-
CCN1CCN(Cc2ccc(NC(=O)c3ccc(C)c(NC(=O)c4nccnc4N)c3)cc2C(F)(F)F)CC1	-	-	-	57.3	-
SMILES	NR5A2 inv ag	SRC3 inh	SRC1 inh	EBV LMP1 NFkB	NCOA2 inhibitor
CN(CCc1ccccn1)C(=O)c1ccc2c(c1)ncn2C1CCCCC1	.	.	.	.	-
Cc1cccc(OC(C)CCN2CCC(C(O)(c3ccccc3)c3ccccc3)CC2)c1 (configuration not stated)	.	.	.	.	-
Cc1cc2cc(CN(Cc3ccco3)S(=O)(=O)c3c(C)ccc4nsnc34)c(=O)[nH]c2cc1C	-	-	-	43.8	-
C=CCN1[C@@H](C)COc2cccc(F)c2S1(=O)=O	.	.	.	.	-
COc1ccc(C(=O)NCCCNC(=O)c2cc3ccccc3[nH]2)cc1OC	-	-	-	75	-
Cc1ccc(/C=C/c2nc3ccccc3s2)s1	-	-	-	43	-
Cc1cccc(Cn2nc(-n3cccc3)c3c(C)cc(C)nc32)c1	-	-	-	47	-
C=CCN1[C@@H](Cc2ccccc2)COc2cc(F)ccc2S1(=O)=O	.	.	.	.	-
COc1cc2ccccc2cc1C(=O)O	-	-	-	-	-
O=C(O)/C=C/c1ccc2ccccc2n1	-	-	-	76	-
O=C(CCCN1C(=O)/C(=C/c2ccccc2Cl)SC1=S)NNC(=O)c1ccncc1	-	-	-	-	58
Cn1cc(S(=O)(=O)N2CCN(C(=O)c3ccco3)CC2)c(=O)n(C)c1=O	-	-	-	88	-
OCC1OC(n2ccc3c2ncn2ncnc32)C(O)C1O (configuration not stated)	-	-	62	-	-
CC(C)(C)c1ccc(C(=O)Nc2nnc(SCC(=O)NCC3CCCO3)s2)cc1 (configuration not stated)	-	-	-	49	-
O=C(Nc1ccc(NC(=O)c2ccco2)cc1)c1ccc2c(c1)OCCO2	-	-	-	-	61
O=c1c2cccc3c2c(nn1CN1CCOCC1)-c1ccccc1-3	-	-	-	-	.
Cc1cc(C(=O)COc2cccnc2[N+](=O)[O-])c(C)n1-c1ccccc1	-	66	69	?	-
CCOC(=O)c1c(C)n(-c2ccc(C)cc2)c2c(C(C(C)=O)C(=O)O)c(Br)c(O)c(O)c12 (configuration not stated)	-	-	-	-	-
CC[C@H](C)Cc1cn([C@@H](CCCN=C(NC(=O)OC(C)(C)C)NC(=O)OC(C)(C)C)C(=O)NCCCCCCCCCCC(=O)N2CCN(C(=O)OC(C)(C)C)CC2)nn1	-	-	-	-	.
COc1ccc2[nH]c3c(c2c1)CC(C)NC3=O (configuration not stated)	-	-	66	-	-
O=C(O)c1ccc(NC2=C/C(=N/S(=O)(=O)c3cccs3)c3ccccc3C2=O)cc1	-	-	-	-	-
CC1CCN(c2nc3ccc(C(=O)O)cc3s2)CC1	-	-	-	62.9	-
COc1ccc2oc(C(=O)OCC(=O)NCCc3ccccc3)c(C)c2c1	-	-	-	-	-
O=C(NCCCN1CCOCC1)c1ccc2c(c1)N(Cc1ccc(F)cc1)CCS2	-	-	-	-	-
COc1ccc2oc(C(=O)NCCc3ccccc3)c(C)c2c1	-	-	-	54	-
COc1ccc(-c2cccc(NC(=O)c3ccco3)c2)nn1	-	-	-	-	-
COc1cc(NC(=O)c2ccccc2)c(C)cc1NC(=O)CSc1nnc(COc2ccccc2)n1Cc1ccco1	.	.	.	.	-
